Results as given in ChEMBL document CHEMBL3988442, “University of Dundee, Small-Polar-MMV Screening Library” (2021).
Out of some 48,000 compounds screened, about 13,000 (27%) showed an effect of 50% or more. The list shows a part of the results.

Test system: Wolbachia pipientis
Assay: Anti-Wolbachia Cell-Based Screen
Format: functional
Set-up: scale not given: in the data most compounds retested in dose-response had high values
Conditions: 5 µM

Compared with `CCN(C(=O)c1cc2c([nH]c1=O)CCCC2=O)C1CCCCC1`, `Cc1ccc(NC(=O)c2ccc(=O)n(CC(=O)NC3CCCC3)n2)cc1` is higher in “Percent Effect” value: 14.13% for the first, 106.4% for the second.

Compared with `CN(C)c1ncc(CNC(=O)Nc2ccccc2C(F)(F)F)n1C`, `O=C(NCc1ccccc1CN1CCCC1=O)Nc1nccs1` is lower in “Percent Effect” value: 9.124% for the first, -2.659% for the second.

First: Cn1nc2c(cc1=O)CN(Cc1coc(-c3cccs3)n1)CC2
Second: COCC(=O)NCc1cc(=O)n2c(n1)CN(Cc1cccs1)CCC2
The “Percent Effect” value of the first is lower: 1.365% for the first, 97.08% for the second.

First: COCCN1C[C@H]2CC[C@@H]1CN(C(=O)CCc1n[nH]c(C)c1C)C2
Second: Cc1cc(C(=O)N2C[C@H]3CC[C@@H]2CN(Cc2ccccn2)C3)nc(N)n1
The “Percent Effect” value of the first is lower: 0.4749% for the first, 2.343% for the second.

Compared with `CC(=O)c1c(F)cccc1N1CCC(Cc2cccnc2)CC1`, `Cc1cc(N2CCC(Cc3cccnc3)C2)ncn1` (stereo unspecified) is higher in “Percent Effect” value: -2.782% for the first, 84.65% for the second.

First: COc1cc(N2CCCC(c3nccn3Cc3cccnc3)C2)ncn1 (stereo unspecified)
Second: Cc1cc(C)nc(CN(C)C(=O)C(c2cccnc2)N2CCCC2)c1 (stereo unspecified)
The “Percent Effect” value of the first is lower: -16.56% for the first, 24.45% for the second.

Going from `Cl.NCCc1cn(Cc2ccccn2)c2ccccc12` to `NC(=O)CCn1cc(CNCCCc2ccncc2)c2ccccc21`, the “Percent Effect” value falls from 119.5% to -11.7%.

Compared with `COC1COC2(CCN(CC3CC3)CC2)C1.O=C(O)C(F)(F)F` (stereo unspecified), `COC1COC2(CCN(CC3CCOCC3)CC2)C1.O=C(O)C(F)(F)F` (stereo unspecified) is higher in “Percent Effect” value: 95.93% for the first, 105.7% for the second.

Compared with `CS(=O)(=O)N[C@H]1CCO[C@]2(CCN(CC3CCOCC3)C2)C1.O=C(O)C(F)(F)F`, `CS(=O)(=O)N[C@@H]1CCO[C@]2(CCN(CC3CCOCC3)C2)C1.O=C(O)C(F)(F)F` is lower in “Percent Effect” value: 0.7443% for the first, -3.641% for the second.

First: CC(C)(C)c1ncc(CNc2ccccc2Cn2cncn2)s1
Second: O=C(Nc1ccccc1)c1ccc(NCc2nccs2)nn1
The “Percent Effect” value of the first is lower: 1.316% for the first, 3.378% for the second.

Compared with `CSCC(=O)N[C@H]1CN(Cc2c(C)noc2C)C[C@@H]1C(C)C`, `CSc1nc2cc(C)n(CC(=O)Nc3nccs3)c2c(=O)n1CC(C)C` is lower in “Percent Effect” value: -1.777% for the first, -4.494% for the second.

Going from `CC(C)CN1CC(c2nc(C3CC3)n[nH]2)CC1=O` (stereo unspecified) to `Cn1cnnc1C1CCCN(C(=O)NCc2ccc3c(c2)OCO3)C1` (stereo unspecified), the “Percent Effect” value falls from 4.423% to -7.5%.

Going from `Cc1ccc(NC(=O)c2ccc(=O)n(CC(=O)Nc3nccs3)n2)cc1` to `Cc1ccc(-c2ccc(=O)n(CC(=O)Nc3nccs3)n2)cc1`, the “Percent Effect” value rises from 101.8% to 124.1%.

Compared with `Cc1cc(C)n(CC2CCCCN2CC(=O)Nc2nccs2)n1` (stereo unspecified), `COc1cc(Cl)ccc1C(=O)NCC(=O)Nc1nccs1` is higher in “Percent Effect” value: -11.15% for the first, -9.549% for the second.

First: CCC(=O)NC1CCCN(Cn2nc(C(C)(C)C)ccc2=O)C1 (stereo unspecified)
Second: Cn1ccnc1C(=O)NCc1cc(=O)n2c(n1)CN(CC1CC1)CCC2
The “Percent Effect” value of the first is higher: -0.4021% for the first, -4.321% for the second.

Going from `Cc1ccccc1C(=O)Nc1cnn(CC(=O)NC2CCCC2)c1` to `O=C(CCn1nc(C(=O)Nc2ccccc2)ccc1=O)Nc1nccs1`, the “Percent Effect” value rises from -2.578% to 112.6%.

First: N#Cc1cccc(CS(=O)(=O)NCC(O)Cc2ccccc2)c1 (stereo unspecified)
Second: Cc1ccccc1CS(=O)(=O)NCCCN1CCCCC1
The “Percent Effect” value of the first is lower: -5.845% for the first, -4.018% for the second.

First: Cc1nc(-c2cccc(C#N)c2)nn1CC1(O)CCCCC1
Second: O=C(c1cccs1)N1CCCn2c(nc(CN3CCCC3)cc2=O)C1
The “Percent Effect” value of the first is lower: -14.51% for the first, -6.505% for the second.

First: Cn1c(NCCC(=O)N2CCCC2)c(C#N)c(=O)n(C)c1=O
Second: CCCN1CCCn2c(nc(CNC(=O)c3nccn3C)cc2=O)C1.O=C(O)C(F)(F)F
The “Percent Effect” value of the first is higher: 17.52% for the first, -4.018% for the second.

Going from `N#CCCNC(=O)CSc1cc(F)ccc1F` to `COC(=O)[C@H]1C[C@@H](O)CCN1S(=O)(=O)c1ccc(F)cc1F`, the “Percent Effect” value falls from 8.044% to -1.254%.

Compared with `COCC(=O)NCc1cc(=O)n2c(n1)CN(Cc1nccs1)CCC2`, `Cc1noc(CCCC(=O)N2CCN(C)CC2c2ccccc2)n1` (stereo unspecified) is lower in “Percent Effect” value: 109.1% for the first, 7.741% for the second.

Going from `CC(CNC(=O)NCc1ccc2c(c1)OCO2)CC1(C)OCCO1` (stereo unspecified) to `Cc1cc(C)nc(N2CC=C[C@H]2C(=O)NCc2ccc3c(c2)OCO3)n1`, the “Percent Effect” value rises from -13.46% to 114.7%.

First: Cc1cc(C)nc(N2CC=C[C@@H]2C(=O)NCc2ccc3c(c2)OCO3)n1.Cl
Second: CCN(CC)Cc1ccc(C(=O)NC2CCc3cc(Cl)ccc32)o1 (stereo unspecified)
The “Percent Effect” value of the first is higher: 87.31% for the first, 1.872% for the second.

Going from `CC(C)(C)NS(=O)(=O)c1cc(NC(=O)C2CC2)ccc1F` to `CN(CC(=O)NC1CC1)S(=O)(=O)c1ccc(F)cc1Cl`, the “Percent Effect” value rises from -6.714% to -5.607%.

Compared with `COc1ccc(C2CCCN2S(=O)(=O)c2cc(F)ccc2F)cc1` (stereo unspecified), `O=S(=O)(c1cc(F)ccc1F)N1CCCC1c1ccncc1` (stereo unspecified) is lower in “Percent Effect” value: 118.1% for the first, 90.37% for the second.

Going from `O=S(=O)(c1cc(F)ccc1F)N1CCCC1c1ccco1` (stereo unspecified) to `Cc1ccc(F)c(S(=O)(=O)N2CCCC2c2ccncc2)c1` (stereo unspecified), the “Percent Effect” value rises from 90.48% to 113.4%.

First: C[C@@H]1CN(S(=O)(=O)c2ccc(F)cc2Cl)C[C@]1(C)O
Second: COc1ccc(F)cc1S(=O)(=O)N1CCC(OC)CC1
The “Percent Effect” value of the first is lower: 2.252% for the first, 11.35% for the second.

First: COC1CCN(S(=O)(=O)N2CCCC2c2ccco2)CC1 (stereo unspecified)
Second: O=S(=O)(N1CCC(n2cccc2)CC1)N1CCCC1c1ccco1 (stereo unspecified)
The “Percent Effect” value of the first is higher: -19.32% for the first, -32.64% for the second.

First: COc1ccc(C2CCCN2S(=O)(=O)N(C)CC(C)C)cc1 (stereo unspecified)
Second: COc1ccc(C2CCCCCN2S(=O)(=O)N(C)C)cc1 (stereo unspecified)
The “Percent Effect” value of the first is higher: -5.01% for the first, -32.58% for the second.

Compared with `O=S(=O)(c1ccc(F)cc1Cl)N1CCCC1c1ccncc1` (stereo unspecified), `Cc1ccc([C@@H]2CN(S(=O)(=O)c3cc(C)ccc3F)C[C@H]2N(C)C)cc1` is lower in “Percent Effect” value: 106.2% for the first, -17.89% for the second.

Compared with `Cc1cc(C(=O)N2CCNC(=O)CC2)c(C)n1CC(F)(F)F`, `CN1C(=O)CC(C(=O)O)C12CCN(Cc1ccc(F)c(Cl)c1)CC2` (stereo unspecified) is higher in “Percent Effect” value: -3.477% for the first, 19.25% for the second.

Compared with `CNS(=O)(=O)CCCn1nnc(-c2ccc(F)c(C)c2)n1`, `CCC[C@H]1CN(S(=O)(=O)c2cc(C)ccc2F)C[C@@H]1N` is higher in “Percent Effect” value: -16.4% for the first, -6.271% for the second.

First: O=C(NC1CC(=O)N(C2Cc3ccccc3C2)C1)c1csnn1 (stereo unspecified)
Second: CN1CCN2C[C@@H](NC(=O)c3nc4ccccc4[nH]3)C[C@H]2C1
The “Percent Effect” value of the first is lower: -8.023% for the first, 10.91% for the second.
